# In the supplement of paper PMC8728848:
# This excerpt belongs to a sample that is enriched for the strongest signals.
# B1: MpAFP NterminalRI GFP (Marinomonas primoryensis) (protein)
# chain: MSDNQFPFATLGNAIGFITKLDGSVTVQSIDGQERVLKLGDPIFFGETVLTGGSGSVTIAFVDGTDVVIGGDSIVEMTDEIYNTGDNEDLVADSSSEIDALQNAILAGDDPTLIQDAPAAGNTLADQQRVDVSIERNDNSAQAGFGVDTQSSLPTYGYDTDNGNGGQATEREYSAPSLSRTLNQSPLLEHHHHHH
# Tests used:
# Test in all cases: glycan array binding signal (z-score within array); higher = stronger binding
# Conditions in all cases: glycan notation: IUPAC condensed, linker removed
# [1] = biological target: Glc(a1-6)Glc(a1-6)Glc(a1-6)Glc
# How it was run: (§1)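 The binding signal is a Z-score computed within each array. Data were drawn from 3228 arrays in the Consortium for Functional Glycomics database, restricted to those with a known protein sequence. Scores were averaged over arrays of the same protein sequence at different concentrations or buffers, and over linkers, and negative values can be taken as non-binding.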
# Glc(b1-4)Glc = biological target: Glc(b1-4)Glc
# How it was run: as §1
# GlcA(b1-6)Gal = biological target: GlcA(b1-6)Gal
# How it was run: as §1
# [2] = biological target: GlcNAc(b1-3)Gal(b1-4)GlcNAc(b1-2)[GlcNAc(b1-3)Gal(b1-4)GlcNAc(b1-6)]Man(a1-6)[GlcNAc(b1-3)Gal(b1-4)GlcNAc(b1-2)Man(a1-3)]Man(b1-4)GlcNAc(b1-4)GlcNAc
# How it was run: as §1
# [3] = biological target: GlcNAc(b1-3)Gal(b1-4)GlcNAc(b1-3)Gal(b1-4)GlcNAc(b1-3)Gal(b1-4)GlcNAc(b1-2)Man(a1-3)[GlcNAc(b1-3)Gal(b1-4)GlcNAc(b1-3)Gal(b1-4)GlcNAc(b1-3)Gal(b1-4)GlcNAc(b1-2)Man(a1-6)]Man(b1-4)GlcNAc(b1-4)GlcNAc
# How it was run: as §1
# [4] = biological target: GlcNAc(b1-3)Gal(b1-4)GlcNAc(b1-3)Gal(b1-4)GlcNAc(b1-3)Gal(b1-4)GlcNAc(b1-2)[GlcNAc(b1-3)Gal(b1-4)GlcNAc(b1-3)Gal(b1-4)GlcNAc(b1-3)Gal(b1-4)GlcNAc(b1-6)]Man(a1-6)[GlcNAc(b1-3)Gal(b1-4)GlcNAc(b1-3)Gal(b1-4)GlcNAc(b1-3)Gal(b1-4)GlcNAc(b1-2)Man(a1-3)]Man(b1-4)GlcNAc(b1-4)[Fuc(a1-6)]GlcNAc
# How it was run: as §1
# [5] = biological target: GlcNAc(b1-3)Gal(b1-4)GlcNAc(b1-3)Gal(b1-4)GlcNAc(b1-3)Gal(b1-4)GlcNAc(b1-3)Gal(b1-4)GlcNAc(b1-2)Man(a1-3)[GlcNAc(b1-3)Gal(b1-4)GlcNAc(b1-3)Gal(b1-4)GlcNAc(b1-3)Gal(b1-4)GlcNAc(b1-3)Gal(b1-4)GlcNAc(b1-2)Man(a1-6)]Man(b1-4)GlcNAc(b1-4)GlcNAc
# How it was run: as §1
# [6] = biological target: GlcNAc(b1-3)Gal(b1-4)GlcNAc(b1-3)Gal(b1-4)GlcNAc(b1-3)GalNAc
# How it was run: as §1
# [7] = biological target: GlcNAc(b1-3)[GlcNAc(b1-6)]Gal(b1-4)GlcNAc
# How it was run: as §1
# GlcNAc(b1-4)GlcNAc = biological target: GlcNAc(b1-4)GlcNAc
# How it was run: as §1
# [8] = biological target: Man(a1-2)Man(a1-3)[Man(a1-2)Man(a1-6)]Man
# How it was run: as §1
# [9] = biological target: Man(a1-3)[Man(a1-6)]Man(b1-4)GlcNAc(b1-4)[Fuc(a1-6)]GlcNAc
# How it was run: as §1
# [10] = biological target: Neu5Ac(a2-3)Gal(b1-3)GalNAc6S
# How it was run: as §1
# [11] = biological target: Neu5Ac(a2-3)Gal(b1-3)]Neu5Ac(a2-3)Gal(b1-4)]GlcNAc
# How it was run: as §1
# [12] = biological target: Neu5Ac(a2-3)Gal(b1-4)GlcNAc(b1-3)Gal(b1-4)GlcNAc(b1-3)Gal(b1-4)GlcNAc(b1-2)Man(a1-3)[Neu5Ac(a2-3)Gal(b1-4)GlcNAc(b1-3)Gal(b1-4)GlcNAc(b1-3)Gal(b1-4)GlcNAc(b1-2)Man(a1-6)]GalNAc
# How it was run: as §1
# [13] = biological target: Neu5Ac(a2-3)Gal(b1-4)GlcNAc(b1-6)[Gal(b1-3)]GalNAc
# How it was run: as §1
# [14] = biological target: Neu5Ac(a2-3)Gal(b1-4)[Fuc(a1-3)]GlcNAc6S
# How it was run: as §1
# [15] = biological target: Neu5Ac(a2-3)[GalNAc(b1-4)]Gal(b1-4)Glc
# How it was run: as §1
# [16] = biological target: Neu5Ac(a2-6)Gal(b1-4)GlcNAc(b1-2)Man(a1-3)[GlcNAc(b1-4)][Neu5Ac(a2-6)Gal(b1-4)GlcNAc(b1-2)Man(a1-6)]Man(b1-4)GlcNAc(b1-4)GlcNAc
# How it was run: as §1
# [17] = biological target: Neu5Ac(a2-6)Gal(b1-4)GlcNAc(b1-2)Man(a1-6)Man(b1-4)GlcNAc(b1-4)GlcNAc
# How it was run: as §1
# [18] = biological target: Neu5Ac(a2-6)Gal(b1-4)GlcNAc(b1-3)Gal(b1-4)GlcNAc(b1-3)Gal(b1-4)GlcNAc(b1-2)Man(a1-3)[Neu5Ac(a2-6)Gal(b1-4)GlcNAc(b1-3)Gal(b1-4)GlcNAc(b1-3)Gal(b1-4)GlcNAc(b1-2)Man(a1-6)]GalNAc
# How it was run: as §1
# [19] = biological target: Neu5Ac(a2-6)Gal(b1-4)GlcNAc(b1-3)Gal(b1-4)GlcNAc(b1-3)[Neu5Ac(a2-6)Gal(b1-4)GlcNAc(b1-3)Gal(b1-4)GlcNAc(b1-6)]GalNAc
# How it was run: as §1
# [20] = biological target: Neu5Ac(a2-6)Gal(b1-4)GlcNAc(b1-3)Gal(b1-4)[Fuc(a1-3)]GlcNAc(b1-3)Gal(b1-4)[Fuc(a1-3)]GlcNAc
# How it was run: as §1
# Neu5Ac(a2-6)GalNAc = biological target: Neu5Ac(a2-6)GalNAc
# How it was run: as §1
# [21] = biological target: Neu5Ac(a2-8)Neu5Ac(a2-3)Gal(b1-4)GlcNAc
# How it was run: as §1
# [22] = biological target: Neu5Gc(a2-3)Gal(b1-4)GlcNAc
# How it was run: as §1
# Neu5Gc(a2-6)GalNAc = biological target: Neu5Gc(a2-6)GalNAc
# How it was run: as §1
binder,measurement,setting,value
B1,glycan array binding signal (z-score),[1],-0.16
same,glycan array binding signal (z-score),Glc(b1-4)Glc,0.784
same,glycan array binding signal (z-score),GlcA(b1-6)Gal,-0.407
same,glycan array binding signal (z-score),[2],6.32
same,glycan array binding signal (z-score),[3],6.83
same,glycan array binding signal (z-score),[4],2.6
same,glycan array binding signal (z-score),[5],0.255
same,glycan array binding signal (z-score),[6],-0.344
same,glycan array binding signal (z-score),[7],-0.441
same,glycan array binding signal (z-score),GlcNAc(b1-4)GlcNAc,4.84
same,glycan array binding signal (z-score),[8],2.93
same,glycan array binding signal (z-score),[9],-0.195
same,glycan array binding signal (z-score),[10],-0.078
same,glycan array binding signal (z-score),[11],-0.531
same,glycan array binding signal (z-score),[12],2.98
same,glycan array binding signal (z-score),[13],3.31
same,glycan array binding signal (z-score),[14],-0.574
same,glycan array binding signal (z-score),[15],-0.63
same,glycan array binding signal (z-score),[16],-0.202
same,glycan array binding signal (z-score),[17],-0.385
same,glycan array binding signal (z-score),[18],1.24
same,glycan array binding signal (z-score),[19],-0.027
same,glycan array binding signal (z-score),[20],-0.212
same,glycan array binding signal (z-score),Neu5Ac(a2-6)GalNAc,-0.388
same,glycan array binding signal (z-score),[21],-0.655
same,glycan array binding signal (z-score),[22],-0.632
same,glycan array binding signal (z-score),Neu5Gc(a2-6)GalNAc,3.75
